Test results as given in PMC11006913.

Experiments:
Test in all cases: PBM; 200 nM protein, PBS
Settings in all cases: dsDNA, one strand shown
HOXC9 [1] = biological target: HOXC9 (Homo sapiens, UniProt P31274 178-260, K195R)
HOXC9 [2] = biological target: HOXC9 (Homo sapiens, UniProt P31274 178-260)
MSX2 [3] = biological target: MSX2 (Homo sapiens, UniProt P35548 130-214, R199I)
HOXD13 [4] = biological target: HOXD13 (Homo sapiens, UniProt P35453 263-343, T313R)
HOXC9 [5] = biological target: HOXC9 (Homo sapiens, UniProt P31274 178-260, R193K)
HOXD13 [6] = biological target: HOXD13 (Homo sapiens, UniProt P35453 263-343)
MSX2 [7] = biological target: MSX2 (Homo sapiens, UniProt P35548 130-214)
HOXD13 [8] = biological target: HOXD13 (Homo sapiens, UniProt P35453 263-343, T313A)
HOXC9 [9] = biological target: HOXC9 (Homo sapiens, UniProt P31274 178-260, R222W)
MSX2 [10] = biological target: MSX2 (Homo sapiens, UniProt P35548 130-214, F161Y)
CRX [11] = biological target: CRX (Homo sapiens, UniProt O43186 26-111, E42D)
PITX2 = PITX2 (Homo sapiens, UniProt Q99697 72-157)
CRX [12] = biological target: CRX (Homo sapiens, UniProt O43186 26-111, R41L)
HOXA2 [13] = biological target: HOXA2 (Homo sapiens, UniProt O43364 129-215, R185T)
HOXA2 [14] = biological target: HOXA2 (Homo sapiens, UniProt O43364 129-215, R185K)
HOXA2 [15] = biological target: HOXA2 (Homo sapiens, UniProt O43364 129-215, Y150S)
HOXA2 [16] = biological target: HOXA2 (Homo sapiens, UniProt O43364 129-215)
NKX2-6 = biological target: T1, NKX2-6 (Homo sapiens, UniProt A6NCS4 118-204, R150C)
T1 sequence: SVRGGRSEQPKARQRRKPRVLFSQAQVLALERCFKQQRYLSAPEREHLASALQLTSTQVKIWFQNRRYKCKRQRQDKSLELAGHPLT

PROP1 [17] = biological target: PROP1 (Homo sapiens, UniProt O75360 56-141)
PROP1 [18] = biological target: PROP1 (Homo sapiens, UniProt O75360 56-141, R99H)
PROP1 [19] = biological target: PROP1 (Homo sapiens, UniProt O75360 56-141, F88S)
PROP1 (Homo sapiens, UniProt O75360 56-141, F88S), sequence (O75360 56-141 F88S): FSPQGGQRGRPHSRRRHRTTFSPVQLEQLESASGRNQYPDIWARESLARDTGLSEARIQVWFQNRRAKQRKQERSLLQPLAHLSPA

HOXA2 (Homo sapiens, UniProt O43364 129-215, Y150S), sequence (O43364 129-215 Y150S): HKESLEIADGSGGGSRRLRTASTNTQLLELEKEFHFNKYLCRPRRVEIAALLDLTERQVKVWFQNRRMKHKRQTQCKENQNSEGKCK
HOXA2 (Homo sapiens, UniProt O43364 129-215, R185K), sequence (O43364 129-215 R185K): as the sequence (O43364 129-215 Y150S) above, with S22Y, R57K counted along it
HOXC9 (Homo sapiens, UniProt P31274 178-260, R193K), sequence (P31274 178-260 R193K): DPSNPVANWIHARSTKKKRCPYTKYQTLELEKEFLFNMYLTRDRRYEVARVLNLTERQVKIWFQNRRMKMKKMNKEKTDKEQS
HOXA2 (Homo sapiens, UniProt O43364 129-215), sequence (O43364 129-215): as the sequence (O43364 129-215 Y150S) above, with S22Y counted along it
HOXA2 (Homo sapiens, UniProt O43364 129-215, R185T), sequence (O43364 129-215 R185T): as the sequence (O43364 129-215 Y150S) above, with S22Y, R57T counted along it
HOXC9 (Homo sapiens, UniProt P31274 178-260, R222W), sequence (P31274 178-260 R222W): as the sequence (P31274 178-260 R193K) above, with K16R, R45W counted along it
HOXC9 (Homo sapiens, UniProt P31274 178-260, K195R), sequence (P31274 178-260 K195R): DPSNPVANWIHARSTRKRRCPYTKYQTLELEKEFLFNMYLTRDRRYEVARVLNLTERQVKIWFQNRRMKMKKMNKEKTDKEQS
HOXD13 (Homo sapiens, UniProt P35453 263-343, T313R), sequence (P35453 263-343 T313R): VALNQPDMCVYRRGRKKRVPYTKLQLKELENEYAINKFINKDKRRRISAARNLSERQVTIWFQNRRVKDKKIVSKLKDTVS
HOXD13 (Homo sapiens, UniProt P35453 263-343), sequence (P35453 263-343): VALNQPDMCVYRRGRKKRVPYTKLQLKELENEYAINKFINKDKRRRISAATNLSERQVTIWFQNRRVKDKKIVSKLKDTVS
HOXD13 (Homo sapiens, UniProt P35453 263-343, T313A), sequence (P35453 263-343 T313A): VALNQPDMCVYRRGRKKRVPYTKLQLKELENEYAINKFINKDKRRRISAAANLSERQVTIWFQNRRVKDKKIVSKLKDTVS
HOXC9 (Homo sapiens, UniProt P31274 178-260), sequence (P31274 178-260): as the sequence (P31274 178-260 R193K) above, with K16R counted along it
PROP1 (Homo sapiens, UniProt O75360 56-141, R99H), sequence (O75360 56-141 R99H): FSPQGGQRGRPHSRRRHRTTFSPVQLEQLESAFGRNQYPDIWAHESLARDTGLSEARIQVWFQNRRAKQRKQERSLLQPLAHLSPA
PROP1 (Homo sapiens, UniProt O75360 56-141), sequence (O75360 56-141): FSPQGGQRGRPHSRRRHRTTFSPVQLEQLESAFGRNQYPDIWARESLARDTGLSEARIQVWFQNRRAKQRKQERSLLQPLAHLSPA
MSX2 (Homo sapiens, UniProt P35548 130-214), sequence (P35548 130-214): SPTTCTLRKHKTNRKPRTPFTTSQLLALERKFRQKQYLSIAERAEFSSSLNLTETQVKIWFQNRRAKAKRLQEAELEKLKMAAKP
MSX2 (Homo sapiens, UniProt P35548 130-214, F161Y), sequence (P35548 130-214 F161Y): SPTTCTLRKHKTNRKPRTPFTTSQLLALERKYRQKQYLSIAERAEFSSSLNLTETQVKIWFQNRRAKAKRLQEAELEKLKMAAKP
MSX2 (Homo sapiens, UniProt P35548 130-214, R199I), sequence (P35548 130-214 R199I): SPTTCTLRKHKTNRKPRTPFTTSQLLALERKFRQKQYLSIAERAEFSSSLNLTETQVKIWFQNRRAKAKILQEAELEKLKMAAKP
CRX (Homo sapiens, UniProt O43186 26-111, R41L), sequence (O43186 26-111 R41L): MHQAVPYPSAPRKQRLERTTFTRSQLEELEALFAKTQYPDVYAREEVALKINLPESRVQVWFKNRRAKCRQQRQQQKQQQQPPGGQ
CRX (Homo sapiens, UniProt O43186 26-111, E42D), sequence (O43186 26-111 E42D): as the sequence (O43186 26-111 R41L) above, with L16R, E17D counted along it

Question: Which results are given for TCGGGCCA?
Answer: binding signal (HOXC9 [1]): 9.7 upbm affinity estimate (log intensity, higher = more binding, comparable within an allelic series); binding signal (HOXC9 [2]): 9.78 upbm affinity estimate (log intensity, higher = more binding, comparable within an allelic series); binding signal (MSX2 [3]): 9.6 upbm affinity estimate (log intensity, higher = more binding, comparable within an allelic series); binding signal (HOXD13 [4]): 9.55 upbm affinity estimate (log intensity, higher = more binding, comparable within an allelic series); binding signal (HOXC9 [5]): 9.72 upbm affinity estimate (log intensity, higher = more binding, comparable within an allelic series); binding signal (HOXD13 [6]): 9.44 upbm affinity estimate (log intensity, higher = more binding, comparable within an allelic series); binding signal (MSX2 [7]): 9.63 upbm affinity estimate (log intensity, higher = more binding, comparable within an allelic series); binding signal (HOXD13 [8]): 9.66 upbm affinity estimate (log intensity, higher = more binding, comparable within an allelic series); binding signal (HOXC9 [9]): 9.7 upbm affinity estimate (log intensity, higher = more binding, comparable within an allelic series); binding signal (MSX2 [10]): 9.51 upbm affinity estimate (log intensity, higher = more binding, comparable within an allelic series)

Question: Which results are given for AGATTAAA?
Answer: binding signal (HOXC9 [1]): 11.2 upbm affinity estimate (log intensity, higher = more binding, comparable within an allelic series); binding signal (CRX [11]): 12.7 upbm affinity estimate (log intensity, higher = more binding, comparable within an allelic series); binding signal (HOXC9 [2]): 11.1 upbm affinity estimate (log intensity, higher = more binding, comparable within an allelic series); binding signal (PITX2): 12.3 upbm affinity estimate (log intensity, higher = more binding, comparable within an allelic series); binding signal (HOXC9 [5]): 11.2 upbm affinity estimate (log intensity, higher = more binding, comparable within an allelic series); binding signal (CRX [12]): 12.5 upbm affinity estimate (log intensity, higher = more binding, comparable within an allelic series)

Question: How did the binding signal (HOXC9 [1]) turn out when ATTTAACA was run?
Answer: 11.6 upbm affinity estimate (log intensity, higher = more binding, comparable within an allelic series)

Question: What about the binding signal (HOXC9 [2]) of the same sequence?
Answer: 11.6 upbm affinity estimate (log intensity, higher = more binding, comparable within an allelic series)

Question: And the binding signal (HOXC9 [5])?
Answer: 11.6 upbm affinity estimate (log intensity, higher = more binding, comparable within an allelic series)

Question: What does the source list for CCTGCCGC?
Answer: binding signal (HOXC9 [1]): 9.4 upbm affinity estimate (log intensity, higher = more binding, comparable within an allelic series); binding signal (HOXA2 [13]): 6.91 upbm affinity estimate (log intensity, higher = more binding, comparable within an allelic series); binding signal (HOXC9 [2]): 9.49 upbm affinity estimate (log intensity, higher = more binding, comparable within an allelic series); binding signal (HOXC9 [5]): 9.31 upbm affinity estimate (log intensity, higher = more binding, comparable within an allelic series); binding signal (HOXA2 [14]): 9.96 upbm affinity estimate (log intensity, higher = more binding, comparable within an allelic series); binding signal (HOXC9 [9]): 9.67 upbm affinity estimate (log intensity, higher = more binding, comparable within an allelic series); binding signal (HOXA2 [15]): 10.4 upbm affinity estimate (log intensity, higher = more binding, comparable within an allelic series); binding signal (HOXA2 [16]): 7.06 upbm affinity estimate (log intensity, higher = more binding, comparable within an allelic series)

Question: How did the binding signal (HOXC9 [1]) turn out when CCCTGCGG was run?
Answer: 9.55 upbm affinity estimate (log intensity, higher = more binding, comparable within an allelic series)

Question: What about the binding signal (HOXA2 [13]) of the same sequence?
Answer: 7.02 upbm affinity estimate (log intensity, higher = more binding, comparable within an allelic series)

Question: What about the binding signal (HOXC9 [2]) of the same sequence?
Answer: 9.73 upbm affinity estimate (log intensity, higher = more binding, comparable within an allelic series)

Question: And the binding signal (HOXD13 [4])?
Answer: 9.39 upbm affinity estimate (log intensity, higher = more binding, comparable within an allelic series)

Question: What about the binding signal (HOXC9 [5]) of the same sequence?
Answer: 9.6 upbm affinity estimate (log intensity, higher = more binding, comparable within an allelic series)

Question: And the binding signal (HOXA2 [14])?
Answer: 10.3 upbm affinity estimate (log intensity, higher = more binding, comparable within an allelic series)

Question: And the binding signal (HOXD13 [6])?
Answer: 9.44 upbm affinity estimate (log intensity, higher = more binding, comparable within an allelic series)

Question: And the binding signal (HOXD13 [8])?
Answer: 9.6 upbm affinity estimate (log intensity, higher = more binding, comparable within an allelic series)

Question: What about the binding signal (HOXC9 [9]) of the same sequence?
Answer: 9.56 upbm affinity estimate (log intensity, higher = more binding, comparable within an allelic series)

Question: And the binding signal (HOXA2 [15])?
Answer: 10.5 upbm affinity estimate (log intensity, higher = more binding, comparable within an allelic series)

Question: What about the binding signal (HOXA2 [16]) of the same sequence?
Answer: 7 upbm affinity estimate (log intensity, higher = more binding, comparable within an allelic series)

Question: GCAGCGCC was tested. Which binding signal (HOXC9 [1]) did it give?
Answer: 9.72 upbm affinity estimate (log intensity, higher = more binding, comparable within an allelic series)

Question: What about the binding signal (HOXC9 [2]) of the same sequence?
Answer: 9.88 upbm affinity estimate (log intensity, higher = more binding, comparable within an allelic series)

Question: And the binding signal (HOXD13 [4])?
Answer: 9.55 upbm affinity estimate (log intensity, higher = more binding, comparable within an allelic series)

Question: And the binding signal (PITX2)?
Answer: 7.75 upbm affinity estimate (log intensity, higher = more binding, comparable within an allelic series)

Question: And the binding signal (HOXC9 [5])?
Answer: 9.72 upbm affinity estimate (log intensity, higher = more binding, comparable within an allelic series)

Question: What about the binding signal (HOXD13 [6]) of the same sequence?
Answer: 9.61 upbm affinity estimate (log intensity, higher = more binding, comparable within an allelic series)

Question: What about the binding signal (HOXD13 [8]) of the same sequence?
Answer: 9.59 upbm affinity estimate (log intensity, higher = more binding, comparable within an allelic series)

Question: And the binding signal (HOXC9 [9])?
Answer: 9.72 upbm affinity estimate (log intensity, higher = more binding, comparable within an allelic series)

Question: Which results are given for ACGTTGGG?
Answer: binding signal (HOXC9 [1]): 9.64 upbm affinity estimate (log intensity, higher = more binding, comparable within an allelic series); binding signal (NKX2-6): 9.44 upbm affinity estimate (log intensity, higher = more binding, comparable within an allelic series); binding signal (HOXC9 [2]): 9.65 upbm affinity estimate (log intensity, higher = more binding, comparable within an allelic series); binding signal (HOXC9 [5]): 9.64 upbm affinity estimate (log intensity, higher = more binding, comparable within an allelic series); binding signal (HOXC9 [9]): 9.77 upbm affinity estimate (log intensity, higher = more binding, comparable within an allelic series)

Question: What does the source list for CACAATTA?
Answer: binding signal (HOXC9 [1]): 11.7 upbm affinity estimate (log intensity, higher = more binding, comparable within an allelic series); binding signal (HOXC9 [2]): 11.7 upbm affinity estimate (log intensity, higher = more binding, comparable within an allelic series); binding signal (MSX2 [3]): 12.1 upbm affinity estimate (log intensity, higher = more binding, comparable within an allelic series); binding signal (HOXC9 [5]): 11.7 upbm affinity estimate (log intensity, higher = more binding, comparable within an allelic series); binding signal (MSX2 [7]): 13.4 upbm affinity estimate (log intensity, higher = more binding, comparable within an allelic series); binding signal (MSX2 [10]): 13 upbm affinity estimate (log intensity, higher = more binding, comparable within an allelic series)

Question: Which results are given for AGTATTAT?
Answer: binding signal (HOXC9 [1]): 11.6 upbm affinity estimate (log intensity, higher = more binding, comparable within an allelic series); binding signal (HOXC9 [2]): 11.6 upbm affinity estimate (log intensity, higher = more binding, comparable within an allelic series); binding signal (HOXC9 [5]): 11.6 upbm affinity estimate (log intensity, higher = more binding, comparable within an allelic series)

Question: What does the source list for CGGAGCCC?
Answer: binding signal (HOXC9 [1]): 9.46 upbm affinity estimate (log intensity, higher = more binding, comparable within an allelic series); binding signal (HOXA2 [13]): 7.2 upbm affinity estimate (log intensity, higher = more binding, comparable within an allelic series); binding signal (HOXC9 [2]): 9.37 upbm affinity estimate (log intensity, higher = more binding, comparable within an allelic series); binding signal (HOXC9 [5]): 9.44 upbm affinity estimate (log intensity, higher = more binding, comparable within an allelic series); binding signal (HOXA2 [14]): 10.2 upbm affinity estimate (log intensity, higher = more binding, comparable within an allelic series); binding signal (PROP1 [17]): 6.65 upbm affinity estimate (log intensity, higher = more binding, comparable within an allelic series); binding signal (PROP1 [18]): 6.77 upbm affinity estimate (log intensity, higher = more binding, comparable within an allelic series); binding signal (HOXC9 [9]): 9.51 upbm affinity estimate (log intensity, higher = more binding, comparable within an allelic series); binding signal (PROP1 [19]): 6.36 upbm affinity estimate (log intensity, higher = more binding, comparable within an allelic series); binding signal (HOXA2 [15]): 10.1 upbm affinity estimate (log intensity, higher = more binding, comparable within an allelic series); binding signal (HOXA2 [16]): 7.02 upbm affinity estimate (log intensity, higher = more binding, comparable within an allelic series)

Question: For AGCCGTGG, which binding signal (HOXC9 [1]) is on record?
Answer: 9.64 upbm affinity estimate (log intensity, higher = more binding, comparable within an allelic series)

Question: What about the binding signal (HOXC9 [2]) of the same sequence?
Answer: 9.68 upbm affinity estimate (log intensity, higher = more binding, comparable within an allelic series)

Question: And the binding signal (HOXD13 [4])?
Answer: 9.67 upbm affinity estimate (log intensity, higher = more binding, comparable within an allelic series)

Question: And the binding signal (HOXC9 [5])?
Answer: 9.58 upbm affinity estimate (log intensity, higher = more binding, comparable within an allelic series)

Question: And the binding signal (HOXD13 [6])?
Answer: 9.7 upbm affinity estimate (log intensity, higher = more binding, comparable within an allelic series)

Question: And the binding signal (PROP1 [17])?
Answer: 6.79 upbm affinity estimate (log intensity, higher = more binding, comparable within an allelic series)

Question: What about the binding signal (PROP1 [18]) of the same sequence?
Answer: 6.82 upbm affinity estimate (log intensity, higher = more binding, comparable within an allelic series)

Question: What about the binding signal (HOXD13 [8]) of the same sequence?
Answer: 9.83 upbm affinity estimate (log intensity, higher = more binding, comparable within an allelic series)

Question: What about the binding signal (HOXC9 [9]) of the same sequence?
Answer: 9.77 upbm affinity estimate (log intensity, higher = more binding, comparable within an allelic series)

Question: What about the binding signal (PROP1 [19]) of the same sequence?
Answer: 6.72 upbm affinity estimate (log intensity, higher = more binding, comparable within an allelic series)
